{"source": "PubChem BioAssay AID624396", "about": "(The Scripps Research Institute Molecular Screening Center, 2012)", "tested_on": "BCL2 1863", "test": "apoptosis induction in cancer cell lines, late-stage follow-up, mechanism study for MCL1-BIM inhibitor project, imaging, DAPI staining, cell line panel, probe (AID 624396)", "conditions": "DAPI nuclear morphology, at 25 µM, active compounds read high", "note": "The source made the active and inactive calls.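 Rule for the calls: active = over 15% of cells apoptotic at 25 µM, or half-maximal dose of 10 µM or lower; inactive = the rest.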"}
{"smiles": "CCN1CCN(C(c2ccc(C(F)(F)F)cc2)c2ccc3cccnc3c2O)CC1", "note": "(stereo unspecified)", "values": [{"measurement": "apoptosis", "result": "21% (active)"}]}
